The results in this text go back to PubChem BioAssay (NCATS).

Records with an inconclusive call do not appear. Unmarked numbers belong to inactive results. Calls of active or inactive are those of the source. Calls come from the whole dose curve; as a rule, active = well fitted cell-killing curve with a large enough effect; inconclusive = small, poorly fitted or top-dose-only effect, or effect the other way; inactive = flat fitted curve, though single readings scatter. Where a SMILES comes first, the peptide text is derived from it. [ ]: non-standard residue; d: D form. Ala(indol-2-yl) = N[C@@H](Cc1cc2ccccc2[nH]1)C(=O)O; Aib = CC(C)(N)C(=O)O
% is set by controls: 0 for no effect and ±100 for the full control effect; potency is the fitted concentration of half-maximal effect.

The test system of one assay is HeLa. In words: Primary qHTS to identify gynecologic anti-cancer compounds using libraries of approved drugs and bioactive compounds (AID 1345084). Note: nearly all actives have a fitted effect of over 55% in size. Particulars: Gynecologic cancer cell panel viability, ATPlite luminescence, 48 h; series mostly up to 57.5 µM; activity change, negative = cytotoxicity: at the top concentration. The essentials: (§1)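 Cell viability after 48 h drug treatment, ATPlite luminescence readout; five doses.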
A general note: In qHTS, concentration-response curves come from the screen itself.
Turning to `O=C(OC[C@H]1O[C@@H](Oc2ccc(O)cc2CO)[C@H](O)[C@@H](O)[C@@H]1O)c1ccccc1`, the “activity change, negative = cytotoxicity” value is 8.65% [at 25.3 µM]. On to `CC(=O)O[C@@H]1[C@@H](O)[C@H]2O[C@@H]3C=C(C)[C@@H](O)C[C@]3(CO)[C@]1(C)[C@]21CO1`, for which the Potency was 2510 nM (active). Take `CC(C)(NC(=O)[C@@H](N)Cc1ccc(O)cc1)C(=O)N[C@@H](Cc1cc2ccccc2[nH]1)C(=O)N[C@@H](Cc1ccccc1)C(=O)O` (H-Y[Aib][Ala(indol-2-yl)]F-OH): the activity change, negative = cytotoxicity is 14.3% [at 11.6 µM]. On to `C=C1[C@@H](C)[C@H]2[C@H](Cc3ccccc3)NC(=O)[C@]23[C@H](OC(C)=O)/C=C/[C@](C)(O)C(=O)[C@@H](C)C/C=C/[C@H]3[C@@H]1O`, for which the “activity change, negative = cytotoxicity” value is -26.8%. On to `C[C@@H]1C[C@@H](O)[C@]2(O)O[C@@H]3C[C@@]4(C=O)C(CC[C@@H]5C4CC[C@]4(C)[C@@](O)(C6=CC(=O)OC6)CC[C@]54O)C[C@H]3OC2O1` (stereo not given in full), for which the Potency is 3980 nM (active). As for `CN[C@@H]1C[C@H]2O[C@@](C)([C@@H]1OC)n1c3ccccc3c3c4c(c5c6ccccc6n2c5c31)C(=O)NC4`, the Potency was 282 nM (active). `CC1=C[C@H]2O[C@@H]3C[C@H]4OC(=O)/C=C/C=C/C(=O)OCC/C(C)=C/C(=O)OC[C@@]2(CC1)[C@]4(C)[C@]31CO1`: the Potency was 89.1 nM (active). Turning to `CC(=O)OC[C@]12C[C@H](OC(=O)CC(C)C)C(C)=C[C@H]1O[C@@H]1[C@H](O)[C@@H](O)[C@@]2(C)[C@]12CO2`, the Potency was 158 nM (active). Still for that read-out and setting: then `CC(=O)OC[C@]12C[C@H](OC(=O)CC(C)C)C(C)=C[C@H]1O[C@@H]1[C@H](O)C[C@@]2(C)[C@]12CO2`, with 3980 nM (active); and `CO[C@H]1[C@H](O)[C@H](O[C@H]2CC[C@]3(C=O)C4CC[C@]5(C)[C@H](C6=CC(=O)OC6)CC[C@]5(O)C4CC[C@@H]3C2)O[C@@H](C)[C@@H]1O` (stereo not given in full), with 126 nM (active); and `C[C@H]1O[C@@H](O[C@H]2CC[C@]3(C=O)C4CC[C@]5(C)[C@@H](C6=CC(=O)OC6)CC[C@]5(O)[C@@H]4CC[C@]3(O)C2)C[C@@H](O)[C@@H]1O` (stereo not given in full), with 126 nM (active). For `COC1CC(O[C@H]2CC[C@]3(C=O)C4CC[C@]5(C)[C@@H](C6=CC(=O)OC6)CC[C@]5(O)[C@@H]4CC[C@@H]3C2)OC(C)C1O[C@@H]1O[C@H](CO)[C@@H](O[C@@H]2O[C@H](CO)[C@@H](O)[C@H](O)[C@H]2O)[C@H](O)[C@H]1O` (stereo not given in full), the Potency was 398 nM (active). `C[C@]12CC[C@H](O)C[C@H]1CC[C@@H]1[C@@H]2[C@H](O)C[C@]2(C)[C@@H](c3ccc(=O)oc3)CC[C@]12O`: the Potency is 112 nM (active).

For the compound `C[C@H]1O[C@@H](O[C@H]2CC[C@]3(CO)C4CC[C@]5(C)[C@@H](C6=CC(=O)OC6)CC[C@]5(O)[C@@H]4CC[C@H]3C2)[C@H](O)[C@H](O)[C@@H]1O[C@@H]1O[C@H](CO)[C@@H](O)[C@H](O)[C@H]1O` (stereo not given in full), the Potency is 3160 nM (active). Still for that read-out and setting: the result for `CC1=C[C@H]2O[C@@H]3[C@H](O)[C@@H](O)[C@](C)([C@@]2(CO)C[C@@H]1O)[C@]31CO1` reads 12600 nM (active).

Consider `C[C@H]1O[C@@H](n2cnc3c(N)ncnc32)C[C@@H]1O`, for which the “activity change, negative = cytotoxicity” value was 1.86%. As to `CO[C@@H]1C[C@H](O[C@H]2CC[C@@]3(C)C(CCC4C3CC[C@]3(C)[C@@H](C5=CC(=O)OC5)[C@@H](OC(C)=O)CC43O)C2)O[C@H](C)[C@@H]1O[C@H]1O[C@H](CO[C@@H]2O[C@H](CO)[C@@H](O)[C@H](O)[C@H]2O)[C@@H](O)[C@H](O)[C@H]1O` (stereo not given in full), the Potency is 1580 nM (active). For `CC1=CC2OC3[C@H](O)C[C@@](C)([C@]34CO4)[C@@]2(CO)[C@H](O)C1=O` (stereo not given in full), the Potency is 25100 nM (active). Consider `CC(=O)O[C@H]1CC[C@@]2(CI)C(=CC[C@@H]3[C@@H]2CC[C@]2(C)C(=O)CC[C@@H]32)C1`, for which the “activity change, negative = cytotoxicity” value is 0.309%. Take `C[C@H](CCC(=O)O)C[C@H](C)C[C@H](C)C(=O)/C=C(\O)[C@H](C)C[C@H](C)C/C=C/[C@@H](C)[C@@H](O)[C@@H](C)[C@@H](O)C[C@@H]1CC[C@@](C)([C@H]2CC[C@@](C)([C@@H](C)O)O2)O1`: the “activity change, negative = cytotoxicity” value is -2.16% [at 25.3 µM]. Consider `CN(C)c1cc2c(cc1Sc1nc3c(N)nccc3n1CCNCC(C)(C)C)OCO2`, for which the “activity change, negative = cytotoxicity” value was -29.9%. `N#CC(O[C@@H]1O[C@H](CO)[C@@H](O)[C@H](O)[C@H]1O)c1ccccc1` (stereo not given in full): the “activity change, negative = cytotoxicity” value was 9.26%. For `COC1CC(O[C@H]2CC[C@]3(C)C4CC[C@]5(C)[C@@H](C6=CC(=O)OC6)[C@@H](OC(C)=O)C[C@]5(O)C4CC[C@@H]3C2)OC(C)C1O` (stereo not given in full), the Potency was 891 nM (active). Take `CC(=O)OC[C@]12C[C@H](O)C(C)=C[C@H]1O[C@@H]1[C@H](O)[C@@H](OC(C)=O)[C@@]2(C)[C@]12CO2`: the Potency was 178 nM (active).

In a further assay the test system is Hek293T. The description is as above. Particulars: Gynecologic cancer cell panel viability, ATPlite luminescence, 48 h, control line for the selectivity index; series mostly up to 57.5 µM; activity change, negative = cytotoxicity: at the top concentration. The procedure, abridged:
as §1
In general terms: Cellular ATP, detected with luciferase, serves as a proxy for viable cell number.
`O=C(OC[C@H]1O[C@@H](Oc2ccc(O)cc2CO)[C@H](O)[C@@H](O)[C@@H]1O)c1ccccc1`: the “activity change, negative = cytotoxicity” value was 14.9% [at 25.3 µM]. Consider `CC(C)(NC(=O)[C@@H](N)Cc1ccc(O)cc1)C(=O)N[C@@H](Cc1cc2ccccc2[nH]1)C(=O)N[C@@H](Cc1ccccc1)C(=O)O` (H-Y[Aib][Ala(indol-2-yl)]F-OH), for which the activity change, negative = cytotoxicity is -0.36% [at 11.6 µM].

Consider `C=C1[C@@H](C)[C@H]2[C@H](Cc3ccccc3)NC(=O)[C@]23[C@H](OC(C)=O)/C=C/[C@](C)(O)C(=O)[C@@H](C)C/C=C/[C@H]3[C@@H]1O`, for which the “activity change, negative = cytotoxicity” value is -32.7%. Turning to `COc1ccc2c3c([nH]c2c1)C(C=C(C)C)N1C(=O)C2CCCN2C(=O)C1C3` (stereo not given), the “activity change, negative = cytotoxicity” value is -14.6% [at 38.5 µM]. As to `C[C@@H]1C[C@@H](O)[C@]2(O)O[C@@H]3C[C@@]4(C=O)C(CC[C@@H]5C4CC[C@]4(C)[C@@](O)(C6=CC(=O)OC6)CC[C@]54O)C[C@H]3OC2O1` (stereo not given in full), the Potency was 3160 nM (active). With `CC(=O)OC[C@]12C[C@H](OC(=O)CC(C)C)C(C)=C[C@H]1O[C@@H]1[C@H](O)[C@@H](OC(C)=O)[C@@]2(C)[C@@]12CO2`, the Potency was 112 nM (active). Take `CN[C@@H]1C[C@H]2O[C@@](C)([C@@H]1OC)n1c3ccccc3c3c4c(c5c6ccccc6n2c5c31)C(=O)NC4`: the Potency was 4470 nM (active). For `CC(=O)OC[C@]12C[C@H](OC(=O)CC(C)C)C(C)=C[C@H]1O[C@@H]1[C@H](O)[C@@H](O)[C@@]2(C)[C@]12CO2`, the Potency was 79.4 nM (active). Take `CC(=O)OC[C@]12C[C@H](OC(=O)CC(C)C)C(C)=C[C@H]1O[C@@H]1[C@H](O)C[C@@]2(C)[C@]12CO2`: the Potency was 1000 nM (active). The same measure, in the same setting: then `COC1CC(O[C@H]2CC[C@]3(C)C4CC[C@]5(C)[C@@H](C6=CC(=O)OC6)[C@@H](OC(C)=O)C[C@]5(O)C4CC[C@@H]3C2)OC(C)C1O[C@@H]1O[C@H](CO)[C@@H](O)[C@H](O)[C@H]1O` (stereo not given in full), with 1410 nM (active). On to `Cc1c(Cl)c(OCC(=O)N2CCN(C)CC2)nc2sc(C(=O)NC3CC3)c(N)c12`, for which the “activity change, negative = cytotoxicity” value is 3.13%. Turning to `CO[C@H]1[C@H](O)[C@H](O[C@H]2CC[C@]3(C=O)C4CC[C@]5(C)[C@H](C6=CC(=O)OC6)CC[C@]5(O)C4CC[C@@H]3C2)O[C@@H](C)[C@@H]1O` (stereo not given in full), the Potency is 126 nM (active). Consider `C[C@H]1O[C@@H](O[C@H]2CC[C@]3(C=O)C4CC[C@]5(C)[C@@H](C6=CC(=O)OC6)CC[C@]5(O)[C@@H]4CC[C@]3(O)C2)C[C@@H](O)[C@@H]1O` (stereo not given in full), for which the Potency is 141 nM (active). Same read-out and setting: the result for `COC1CC(O[C@H]2CC[C@]3(C=O)C4CC[C@]5(C)[C@@H](C6=CC(=O)OC6)CC[C@]5(O)[C@@H]4CC[C@@H]3C2)OC(C)C1O[C@@H]1O[C@H](CO)[C@@H](O[C@@H]2O[C@H](CO)[C@@H](O)[C@H](O)[C@H]2O)[C@H](O)[C@H]1O` (stereo not given in full) reads 447 nM (active); that for `C[C@H]1O[C@@H](O[C@H]2CC[C@]3(CO)C4CC[C@]5(C)[C@@H](C6=CC(=O)OC6)CC[C@]5(O)[C@@H]4CC[C@H]3C2)[C@H](O)[C@H](O)[C@@H]1O[C@@H]1O[C@H](CO)[C@@H](O)[C@H](O)[C@H]1O` (stereo not given in full), 3160 nM (active). The same measure, in the same setting: then `CC1=C[C@H]2O[C@@H]3[C@H](O)[C@@H](O)[C@](C)([C@@]2(CO)C[C@@H]1O)[C@]31CO1`, with 2820 nM (active). Consider `C[C@H]1O[C@@H](n2cnc3c(N)ncnc32)C[C@@H]1O`, for which the “activity change, negative = cytotoxicity” value is 3.09%. Take `OCc1nnc2n1-c1ccc(Cl)cc1C(c1ccccc1Cl)=NC2`: the “activity change, negative = cytotoxicity” value was 12.2%.

For the compound `CC[C@H]1C2CC3[C@@H]4N(C)c5ccccc5[C@]45C[C@@H]([C@H]2[C@H]5O)N3[C@@H]1O`, the “activity change, negative = cytotoxicity” value was -0.556% [at 38.5 µM]. Regarding `CO[C@@H]1C[C@H](O[C@H]2CC[C@@]3(C)C(CCC4C3CC[C@]3(C)[C@@H](C5=CC(=O)OC5)[C@@H](OC(C)=O)CC43O)C2)O[C@H](C)[C@@H]1O[C@H]1O[C@H](CO[C@@H]2O[C@H](CO)[C@@H](O)[C@H](O)[C@H]2O)[C@@H](O)[C@H](O)[C@H]1O` (stereo not given in full), the Potency is 2000 nM (active). On to `CC[C@@]1(O)C(=O)OCc2c1cc1n(c2=O)Cc2cc3c(OC)cccc3nc2-1`, for which the Potency is 1580 nM (active). In the case of `CC(=O)O[C@H]1CC[C@@]2(CI)C(=CC[C@@H]3[C@@H]2CC[C@]2(C)C(=O)CC[C@@H]32)C1`, the “activity change, negative = cytotoxicity” value was -2.85%.

For `C=C1[C@@H](C)[C@H]2[C@H](Cc3ccccc3)NC(=O)[C@]23OC(=O)/C=C/C(=O)CCC[C@@H](C)C/C=C/[C@H]3[C@@H]1O`, the Potency is 15800 nM (active). Consider `C[C@H](CCC(=O)O)C[C@H](C)C[C@H](C)C(=O)/C=C(\O)[C@H](C)C[C@H](C)C/C=C/[C@@H](C)[C@@H](O)[C@@H](C)[C@@H](O)C[C@@H]1CC[C@@](C)([C@H]2CC[C@@](C)([C@@H](C)O)O2)O1`, for which the “activity change, negative = cytotoxicity” value was -23.2% [at 25.3 µM]. As for `CN(C)c1cc2c(cc1Sc1nc3c(N)nccc3n1CCNCC(C)(C)C)OCO2`, the Potency was 1260 nM (active). On to `CC(C)(C)[C@]1(O)C[C@@H]2OC(=O)C[C@@]23C(=O)O[C@@H]2OC(=O)[C@@H](O)[C@]213`, for which the “activity change, negative = cytotoxicity” value is 13.7% [at 38.5 µM].
